“And” between values parts separate entries of the source, which are not always exact repeats. Equal entries are not always repeated. The whole screen tested about 300,000 compounds, of which about 37,000 (12%) were called active. Many of the other results were omitted from the sample, so actives are more common in it than they were. Values without a mark were called inactive. No stated cut-off is given here; in the data, active means max response mostly above about 13% (no sharp cut-off); inactive means mostly below about 14%.
Test: Cycloheximide Counterscreen for Small Molecule Inhibitors of Shiga Toxin; further: read at 38.3 µM for the half of the compounds with a filed dose; 0% is about no effect
Settings: cell reporter, cycloheximide protein synthesis inhibition counterscreen; active compounds read high

Row | SMILES | max response
1 | Cc1ccc(Nc2nnc(SCC(=O)c3cc4ccccc4o3)s2)cc1C | 10.2%
2 | Cc1noc(NS(=O)(=O)c2ccc(NC(=O)C34CCC(CC3)C4)cc2)c1C | -1.3%
3 | C[C@H](NC(=O)C1CCN(S(=O)(=O)c2ccccc2)CC1)C(=O)NCc1ccccc1 | -2.6%
4 | COC(=O)Cc1ccc(NC(=S)NCc2ccco2)cc1 | 10.2%
5 | NS(=O)(=O)c1ccc(CNC(=O)c2cnccn2)cc1 | -2.6%
6 | Cc1ccccc1OC/C(O)=C(\C#N)c1nc2ccccc2[nH]1 | 0.892%
7 | CSc1ncccc1C(=O)NC1CCCCCC1 | 19.5%
8 | Cc1ccc(C)c(CN2CCC(CNC(=O)Nc3ccc(C)c(F)c3)CC2)c1 | 1.71%
9 | CC(=NCc1ccc2c(c1)OCO2)C1=C(O)c2ccccc2C1=O | 14.2% (active)
10 | CC(CN1CCC(n2nccc2NC(=O)C2CCCC2)CC1)c1ccccc1 (stereo unspecified) | -1.46%
11 | CC(=O)Nc1ccc(-c2csc(NC(=O)Nc3ccccc3)n2)cc1 | 10.8%
12 | O=C(Nc1cccc(F)c1)[C@@H]1CCCN1 | -0.0627%
13 | CCOC(=O)N1CCN(c2cc(C)c([N+](=O)[O-])cc2F)CC1 | 16.3%
14 | CCC(C)NC(=O)CCCc1ccccc1 (stereo unspecified) | 27.2% (active)
15 | COc1ccc(C(=O)CSc2nccc(=O)[nH]2)cc1 | 8.3%
16 | COc1ccc(CCNC(=O)C(Sc2ccccn2)c2ccccc2)cc1OC (stereo unspecified) | -1.92%
17 | CC(=O)c1ccc(NC(=O)c2sc3nc4n(c(=O)c3c2C)CCCCC4)cc1 | 47.8% (active)
18 | O=C(O)C1CCCCC1C(=O)N1CCN(S(=O)(=O)c2ccc(F)cc2)CC1 (stereo unspecified) | -2.39%
19 | CCN(CC)C(=O)C(=O)Nc1cccc(Br)c1 | 36.1% (active)
20 | COc1ccc2nc(C)cc(Nc3cccc(C(=O)O)c3)c2c1 | -4.02%
21 | Cc1ccccc1NC(=O)C(C)c1ccc(-c2ccccc2)c(F)c1 (stereo unspecified) | -5.36%
22 | O=c1ccnc(Nc2ccc(Cl)cc2)[nH]1 | 1.06%
23 | O=C(C1CCN(c2nnc(-n3cccc3)s2)CC1)N1CCc2ccccc2C1 | -2.9%
24 | C=CCNc1nc(C)nc(OC)n1 | -3.36%

Row | SMILES | max response
25 | O=C1CC(c2ccccc2)=NN1c1ccc([N+](=O)[O-])cc1 | 17.2% (active)
26 | CC(C(=O)NC1CCCCC1)N1C(=O)c2cccc3cccc1c23 (stereo unspecified) | 11.1%
27 | COc1ccc2occ(C(=O)c3ccc(N=C(C)N(C)C)cc3)c2c1 | 28.3% (active)
28 | Cc1[nH]nc(-c2ccc(OCc3cnn(-c4ccccc4)c3)cc2O)c1Oc1ccc(Cl)cc1 | 0.856%
29 | Cc1cc(C)nc(N2CCC(C(=O)Nc3ccc4c(c3)OCCO4)CC2)n1 | 11.4%
30 | COc1ccccc1N1CCN(C(=O)c2ccc(NC3=NC4CS(=O)(=O)CC4S3)cc2)CC1 (stereo unspecified) | 6.59%
31 | COc1cccc(N2C(=O)CN(Cc3ccccc3)C2=S)c1 | -1.8%
32 | CCOCCCNCc1cc(Br)ccc1OCC | 1.32%
33 | CN1CCN(c2ccc(NC(=O)c3ccccc3)cc2)CC1 | 30.4% (active)
34 | COc1ccc(N(CC(=O)Nc2cc(OC)cc(OC)c2)S(=O)(=O)c2c(C)n[nH]c2C)cc1 | -1.21%
35 | Cc1nc2ccccc2cc1OCc1ccc(F)cc1 | 37.2% (active)
36 | C=C(C)C(=O)Nc1cccc(C(C)=O)c1 | -4.07%
37 | Cc1nn(C(=O)c2ccoc2C)c(N)c1-c1ccccc1 | 53.9% (active)
38 | Clc1cccc(-c2nc3nc4ccccc4nc3n2Cc2ccco2)c1 | 31.5% (active)
39 | Oc1ccccc1N1CCN(c2ncnc3sc(-c4ccccc4)cc23)CC1 | 9.53%
40 | c1ccc(-c2cnc(CN3CCN(c4ccccc4)CC3)o2)cc1 | 7.72%
41 | COc1ccc(-c2nn(-c3ccccc3)cc2C(=O)Nc2nc(CC(C)=O)ns2)cc1 | 9.17%
42 | CC(C)[C@@H](NC(=O)OC(C)(C)C)C(=O)NCC1CCC(C(=O)N[C@@H](Cc2ccccc2)C(=O)O)CC1 (stereo partly specified) | -1.77%
43 | Cc1nn(-c2ccccc2)c(=O)c2noc(C)c12 | -1.05%
44 | CC(Sc1nc(-c2ccccc2)cc(C(F)(F)F)n1)C(=O)Nc1ccc2c(c1)OCO2 (stereo unspecified) | -1.84%
45 | Cc1ccccc1CSc1nnc(CCCCCNC(=O)OC(C)(C)C)o1 | -1.71%
46 | COC(=O)c1ccc2c(=O)n(CCN3CCOCC3)c(SCC(=O)Nc3cccc(OC)c3)nc2c1 | -1.03%
47 | Nc1nonc1-n1nnc(C(=O)N/N=C/C2CCCCC2)c1-c1ccccc1 | -3.53%
48 | COc1cccc(Nc2ncccc2C(=O)O)c1 | 48% (active)

Row | SMILES | max response
49 | CCOC(=O)Cc1csc(SCC(=O)NC(C)C23CC4CC(CC(C4)C2)C3)n1 (stereo unspecified) | -2.6%
50 | O=C(O)C1CC=CCC1C(=O)Nc1ccccc1C(=O)N1CCN(c2ccccc2)CC1 (stereo unspecified) | -3.82%
51 | CC(=O)c1ccc(NC(=O)CCc2nnc3ccc(NCc4ccco4)nn23)cc1 | 40.6% (active)
52 | COc1ccc(Cc2nnc(SCC(=O)Nc3ccc(C)c(C)c3)o2)cc1OC | -0.716%
53 | O=C(O)c1cc([N+](=O)[O-])c(Nc2cccc3ccccc23)c([N+](=O)[O-])c1 | -2.68%
54 | Cc1ccc(C(=O)c2c(NC(=O)c3ccncc3)sc3c2CCCC3)cc1 | -4.15%
55 | CCO[C@H]1OC(C(=O)N2CCN(Cc3ccccc3)CC2)=C[C@@H](c2cn(C(C)=O)c3ccccc23)[C@@H]1CCCO | -1.61%
56 | Cc1cccc(NC(=S)Nc2ccc3cn[nH]c3c2)c1 | 7.4%
57 | CCOC(=O)c1c(C)[nH]c(C(=O)COc2ccc3c(c2)OCO3)c1C | 18%
58 | Nc1nc(SCC(=O)N2CCN(S(=O)(=O)c3ccc(Cl)cc3)CC2)n[nH]1 | 6.07%
59 | COc1ccc(C(=O)NCCc2ccc(S(N)(=O)=O)cc2)cc1OC | 9.83%
60 | COc1ccc(CN(C)C(=O)CC(c2ccccc2)c2ccccc2)cc1 | -2.05%
61 | COc1ccc(Nc2cc(=O)oc3ccccc23)cc1 | -1.7%
62 | CC(C)(C)NCCCOc1ccc(Cl)cc1C(C)(C)C | -3.93%
63 | O=C(CC(NC(=O)c1ccccc1)c1ccccc1)Nc1ccc(F)c(F)c1 (stereo unspecified) | 1.73%
64 | CCCn1c(C2CCCN2c2nc(-c3ccc(OC)cc3)cs2)nc2ccccc21 (stereo unspecified) | 3.07%
65 | Cc1ccc(C)c(NS(=O)(=O)c2cc(Br)cnc2N)c1 | -1.97%
66 | O=C1CCC(CCC(=O)N2CCCC(C(=O)c3ccc(Cl)cc3)C2)=NN1 (stereo unspecified) | 8.2%
67 | Nc1nnc2c(C(F)(F)F)nc3ccccc3n12 | -5.14%
68 | CC(C)Oc1ccc(Oc2ccc(C(F)(F)F)cn2)cc1 | 10.2%
69 | O=C(Nc1nnc(CCOCCOCCc2nnc(NC(=O)c3ccco3)s2)s1)c1ccco1 | -1.29%
70 | CCN1/C(=C\c2ccc3ccccc3[n+]2CC)Sc2cc(C)ccc21 | 1.19%
71 | CC1=NN(c2ccccc2)C(=O)C1C(=O)c1ccc([N+](=O)[O-])cc1 (stereo unspecified) | 20.6%
72 | CN(Cc1ccccc1Cl)C(=O)C1CCC(=O)N(CCc2cccc(F)c2)C1 (stereo unspecified) | 10%

Row | SMILES | max response
73 | CCC1CCCCN1CCCNC(=O)c1cc2c(Cl)nc3ccccc3c2s1 (stereo unspecified) | -11.5%
74 | Brc1ccccc1C1Nc2cccc3cccc(c23)N1 | -2.34%
75 | O=C(Nc1nnc(C2CC2)s1)c1cc(Cl)sc1Cl | 12.2% (active)
76 | FC(F)(F)Oc1ccc(NC(=S)NCc2ccccc2)cc1 | 1.72%
77 | CCN(CC)CCC(c1ccc2c(c1)OCO2)c1c(OC)cc(OC)c2c(-c3ccccc3)cc(=O)oc12 (stereo unspecified) | -5.1% and -16.4%
78 | COc1ccc2oc(=O)cc(CN3CCOCC3)c2c1 | -3.2%
79 | COc1ccc(C(=O)Nc2ccc(CN3CCOCC3)cc2)cc1 | 21.3%
80 | CCOC(=O)c1cnc(Nc2nc3ccccc3o2)nc1CSC(=S)N1CCCCC1 | 10.5%
81 | COCCNc1cc(-c2ccccc2)nc2cc(-c3cccc(F)c3)nn12 | -0.87%
82 | COc1ccc(-c2nc(CS(=O)CC(=O)NCc3ccccn3)c(C)o2)cc1 (stereo unspecified) | 7.49%
83 | CC1CCN(c2ccc(C(=O)Nc3nnc(C4CC4)s3)cc2[N+](=O)[O-])CC1 | -2.98%
84 | Cc1ccc(NC(=O)CNCc2ccccn2)cc1S(=O)(=O)N(C)C | 19.5%
85 | CCN(CC)c1ccc(/C=N/NC(=O)c2cnccn2)c(O)c1 | 28.1% (active)
86 | Cc1nn(-c2ccc([N+](=O)[O-])cc2)c(N)c1-c1ccccc1 | 38.2% (active)
87 | CCCOc1ccc(Cc2c(O)nc(N)[nH]c2=O)cc1C | -2.37%
88 | CC(=O)Nc1cc2ccc(OC(C)=O)cc2oc1=O | -3.66%
89 | COc1ccc(NC(=O)Cn2c(-c3ccc(OC)cc3)cn(-c3ccc(C)cc3)c2=O)cc1 | 27.2% (active)
90 | Cc1[nH]c2ccccc2c1/C=C(/C#N)C(=O)NC(C)C | 16.8% (active)
91 | Cc1cccc(NC(=O)COc2ccccc2C)n1 | 47.9% (active)
92 | O=S(=O)(NCc1cccnc1)c1ccc(Br)s1 | -6.09%
93 | CC(C)[C@H](NC(=O)OCc1ccccc1)C(=O)OCc1ccccc1 | -4.84%
94 | O=C(Nc1cccc2cccnc12)C(F)(F)F | -1.21%
95 | O=Cc1c(N2CCN(c3cccc(Cl)c3)CC2)nc2ccccn2c1=O | 3.1%
96 | CC(N=Cc1nc(-c2ccccc2)oc1O)c1ccccc1 (stereo unspecified) | 35.7% (active)

Source: PubChem BioAssay AID2314 (National Center for Advancing Translational Sciences (NCATS), 2010)
